Screen size: about 47,000 compounds; about 510 (1.1%) were called active. Many of the other results were omitted from the sample, so actives are more common in it than they were. A number with no mark means an inactive call. Rule as the data show it: active = inhibition above about 30%; inactive = the rest.
Biological target: Ubiquitin carboxyl-terminal hydrolase 10 (Homo sapiens) (UniProt Q14694)
Assay: blocks human USP10 ubiquitin-rhodamine cleavage (AID 1645856)
Conditions: purified USP10, Ub-rhodamine fluorescence, 60 min; at 20 µM; hits give high values

Ubiquitin carboxyl-terminal hydrolase 10 (Homo sapiens), sequence (Q14694 whole entry, looked up): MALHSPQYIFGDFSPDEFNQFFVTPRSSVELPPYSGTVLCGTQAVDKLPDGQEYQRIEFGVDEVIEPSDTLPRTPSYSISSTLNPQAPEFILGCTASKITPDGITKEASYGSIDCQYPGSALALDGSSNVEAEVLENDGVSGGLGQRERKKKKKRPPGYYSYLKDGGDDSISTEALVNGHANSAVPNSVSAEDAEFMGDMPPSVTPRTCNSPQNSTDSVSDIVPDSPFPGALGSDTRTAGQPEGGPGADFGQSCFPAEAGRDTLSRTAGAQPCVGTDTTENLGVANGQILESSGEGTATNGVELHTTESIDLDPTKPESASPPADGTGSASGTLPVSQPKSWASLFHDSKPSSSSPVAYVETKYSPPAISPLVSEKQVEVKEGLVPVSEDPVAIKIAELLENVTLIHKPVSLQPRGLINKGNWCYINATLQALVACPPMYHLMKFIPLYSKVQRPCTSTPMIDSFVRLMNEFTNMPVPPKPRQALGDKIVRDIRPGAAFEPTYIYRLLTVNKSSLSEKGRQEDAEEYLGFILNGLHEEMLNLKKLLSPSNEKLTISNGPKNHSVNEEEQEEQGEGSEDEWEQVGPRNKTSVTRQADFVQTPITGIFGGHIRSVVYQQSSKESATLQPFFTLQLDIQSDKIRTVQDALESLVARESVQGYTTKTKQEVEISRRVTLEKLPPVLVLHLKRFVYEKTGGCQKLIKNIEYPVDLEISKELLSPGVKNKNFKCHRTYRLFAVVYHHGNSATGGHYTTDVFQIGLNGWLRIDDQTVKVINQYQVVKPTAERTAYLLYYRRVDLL

Row | SMILES | inhibition
1 | O=C(Oc1ccc(Oc2ccccc2)cc1)c1ccc([N+](=O)[O-])cc1 | 7.41%
2 | CC(C)n1c(C2CCN(C(=O)Nc3ccc4c(c3)CCC4)C2)nc2ccncc21 (configuration not stated) | 2.17%
3 | Cc1cccc(Nc2nc(N3CCOCC3)nc3c2cnn3C)c1 | -3.81%
4 | O=C1CCCC2=C1C(c1ccc(C(=O)O)cc1)n1ncc(C(=O)Nc3ccc(F)cc3)c1N2 (configuration not stated) | -5.67%
5 | Cc1cccc(NS(=O)(=O)c2ccc3nnc(C)n3c2)c1 | -2.24%
6 | Cc1nccc(N2CCCC2c2cnc(-c3ncc[nH]3)cn2)n1 (configuration not stated) | -5.73%
7 | CCN1CCN(Cc2nc(-c3ccc(N4CCCCC4)nc3)no2)CC1 | 0.502%
8 | Cc1ccc(NC(=O)CCOc2ccccc2)cc1S(=O)(=O)Nc1ccccc1Cl | 30.4% (active)
9 | COc1ccc(CC(=O)N2CCC3(C2)C(=O)N(C)c2ccccc23)cc1 (configuration not stated) | -4.15%
10 | CCOc1cccc(C2CC(=O)Nc3c2c(C)nn3-c2nncc(-c3ccc(F)cc3)n2)c1 (configuration not stated) | 4.17%
11 | COc1cccc(O[C@@H]2C[C@@H](NC(=O)c3ncoc3C)[C@H](O)[C@H]2O)c1 | -1.35%
12 | CCCCCCSc1ncnc2c1sc1nc(-c3ccccc3)c3c(c12)CC(C)(C)OC3 | -3.17%
13 | CNC(=O)C1CN(C(=O)c2ccccc2F)CC12CCCC2 (configuration not stated) | -0.0522%
14 | CSc1ncnc2c1sc1nc(-c3ccccc3)c3c(c12)CC(C)(C)OC3 | 0.0174%
15 | COC(=O)COc1cccc2c(=O)n(CC(=O)N3CCc4ccccc43)ccc12 | 2.69%
16 | Cc1cccc(CNC(=O)C2CCc3nc(N4CCOCC4)ncc3C2)c1 (configuration not stated) | -3.24%
17 | Cn1c(C2CCN(C(=O)Nc3ccc4c(c3)CCC4)C2)nc2cccnc21 (configuration not stated) | -0.116%
18 | c1ccc(-c2ccc(NCc3ccc4c(c3)OCO4)nn2)cc1 | 3.9%
19 | Cc1nn(-c2ccc(F)cc2)c(C)c1S(=O)(=O)NC1CC1 | -2.46%
20 | Cc1ccc(NC(=O)Cc2sc(Nc3ccc(C)cc3)nc2O)cc1 | 25.6%
21 | CO[C@@H](/C(C)=C/C=C/C(C)=C/c1coc(C)n1)[C@@H](C)[C@@H]1C[C@H](O)[C@@]2(C)O[C@@H]2/C=C/[C@@H](C)[C@H](O)C[C@H](CC(=O)O)C/C=C/C(=O)O1 | -8.33%
22 | CCOc1ccc(NC(=O)Cn2cc(C(=O)c3ccc(Cl)cc3)c(=O)c3cc(OC)ccc32)cc1 | 27%

Row | SMILES | inhibition
23 | Cc1nn(CCC(=O)Nc2ccc(C#N)cc2)c(C)c1S(=O)(=O)N1CCOCC1 | 7.2%
24 | Cc1ccc2[nH]c(=O)c(CN(CC3COCCO3)C(=O)Nc3ccccc3C)cc2c1 (configuration not stated) | -0.00505%
25 | Cn1c(=O)[nH]c(=O)c2c1nc(N1CCCCCC1)n2CCCSc1nc2ccccc2s1 | 20.1%
26 | COc1cccc(NC(=O)C(Sc2cccc(NC(=O)c3ccccc3F)c2)c2ccccc2)c1 (configuration not stated) | 32.4% (active)
27 | CCOc1ccc2c(c1)c(=O)c(C(=O)c1ccccc1)cn2CC(=O)Nc1ccc(OC)cc1 | 59.7% (active)
28 | N#Cc1ccc(NC(=O)Nc2cccn(Cc3ccccc3F)c2=O)cc1 | 42.6% (active)
29 | Cc1ccccc1CNC(=O)Cn1c(=O)ccn(Cc2ccc(F)cc2)c1=O | 0.832%
30 | O=C(Cn1c(=O)n(Cc2ccc3c(c2)OCO3)c(=O)c2ccccc21)NCc1ccco1 | 25.6%
31 | Cc1ncccc1Oc1nccnc1C1CCNCC1 | 0.116%
32 | O=C(NCCc1ccccc1)c1ccc2c(=O)n(Cc3ccco3)c(=O)n(Cc3cccc([N+](=O)[O-])c3)c2c1 | 73.1% (active)
33 | COC(=O)c1ccccc1NC(=O)c1cnc2ccccn2c1=O | 0.362%
34 | COc1ccc(NC(=O)CSc2cn(CC(=O)N3CCCC3)c3ccccc23)cc1 | 1.6%
35 | Cn1c(=O)c2c3c(cnc2n(C)c1=O)C(=O)CC(c1ccccc1)C3 (configuration not stated) | -1.08%
36 | CNc1ccc(-c2noc([C@@H]3CCCN3C3CCN(C)CC3)n2)cn1 | -0.38%
37 | Cc1ccc(-n2cc(-c3noc(C(=O)Nc4ccc(F)cc4C)n3)nn2)cc1 | 76.1% (active)
38 | COc1ccc(C(O)Cc2nc3ccccc3n2Cc2ccc(Cl)cc2)cc1 (configuration not stated) | 1.15%
39 | Cc1ccc(CC(=O)N2CCN(C(=O)c3cc(-c4ccccn4)n[nH]3)CC2)cc1 | -1.22%
40 | Cc1ccc(S(=O)(=O)N2CCC(c3nc(C(=O)N(C)C)c(C)o3)CC2)cc1C | -0.0972%
41 | COc1ccc(/C=C(\C(=O)N(C)C2CCCCC2)n2ccccc2=O)cc1 | -1.04%
42 | CC1CCN(C(=O)C2CCN(C(=O)c3ccc4c(c3)nnn4C3CCCC3)CC2)CC1 | -0.291%
43 | O=C(NCc1noc(C2CCCC2)n1)c1ccccc1 | 3.21%
44 | COc1cccc(NS(=O)(=O)c2ccc(-c3coc(C)n3)cc2)c1 | 2.04%

Row | SMILES | inhibition
45 | Cc1nc2c(c(C)c1CCC(=O)Nc1ccccc1F)c(=O)n(C)c(=O)n2C | 32.5% (active)
46 | COCCCn1c(C(=O)NCC(=O)OC(C)C)cc2c(=O)n3cccc(C)c3nc21 | 3.16%
47 | CC(OC(=O)c1cn(-c2ccccc2)nc1-c1cccnc1)C(=O)Nc1cccc(S(=O)(=O)N(C)C)c1 (configuration not stated) | -8.1%
48 | O=C(NC1CCCC1)c1ccc(N2CCOc3ccccc32)s1 | 0.616%
49 | Cc1noc(-c2cccn(Cc3cc(F)ccc3F)c2=O)n1 | 1.28%
50 | CC(c1ccncc1)n1nccc1NC(=O)c1cccnc1Sc1ccccc1 (configuration not stated) | -7.87%
51 | O=C(O)C1CCCN1C1=NS(=O)(=O)c2ccccc21 (configuration not stated) | 0.971%
52 | CC(C)NC(=O)c1cc(-c2cnc(-c3ccnn3C)nc2)cn1CC1CC1 | -0.689%
53 | Cn1c(N2CCN(C(=O)c3ccc(F)cc3)CC2)cc(=O)n(C)c1=O | -3.62%
54 | N#Cc1ccccc1OCC(=O)Nc1ccc(-c2cn3ccsc3n2)cc1 | -4.52%
55 | Cc1ccc(N2CC(C(=O)N3CCC(C(=O)Nc4ccc(F)cc4F)CC3)CC2=O)cc1 (configuration not stated) | -5.34%
56 | O=C(CN1CCCN(c2cc(-c3ccc(N4CCOCC4)cc3)ncn2)CC1)N1CCOCC1 | -2.74%
57 | CS(=O)(=O)c1ccc(-n2cc(-c3ccncn3)cn2)cc1 | -1.57%
58 | CCc1cccc(C)c1NC(=O)CSc1nc2c(c(=O)[nH]1)CCCC2 | 0.855%
59 | CCCCN(C)c1ccc2nnc(CCc3nc(-c4cc(OC)cc(OC)c4)no3)n2n1 | -5.1%
60 | CC(C)c1ccc(NC(=O)C[n+]2cc(-c3ccc(F)cc3)n3c2CCC3)cc1 | 0.686%
61 | Cc1cc(=O)n(CC(=O)NCc2ccccc2)c(N2CCCC2)n1 | -2.48%
62 | CC1(C(N)=O)CN(Cc2ccnc(N3CCCC3)n2)CCO1 (configuration not stated) | -2.23%
63 | Cc1cccc(-c2nnc(-c3cccc(S(=O)(=O)N4CCCC4)c3)o2)c1 | 3.94%
64 | CNC(=O)N1C[C@H]2C[C@H](C(=O)Nc3ccc4c(c3)OCO4)[C@@H](C1)O2 | -1.52%
65 | Cc1ccc(CNC(=O)CCCn2c(=O)c3sccc3n(CC(=O)OCc3ccccc3)c2=O)cc1 | 53.7% (active)
66 | Cc1ccc(CN2C(=O)C(CC(=O)Nc3ccccc3F)n3c2nc2ccccc23)cc1 (configuration not stated) | 6.51%

Row | SMILES | inhibition
67 | Cc1cc(Cl)cc(C)c1OCC(=O)NC1CCCc2ccccc21 (configuration not stated) | -1.09%
68 | Cc1c(-c2nn3c(-c4ccco4)nnc3s2)cccc1[N+](=O)[O-] | 50.9% (active)
69 | CN1Cc2cccc(C(=O)N(C)c3nc4c(s3)CCc3occc3-4)c2C1=O | -0.411%
70 | CC(CN1CCOCC1)OC(=O)c1ccc(C(C)(C)C)cc1 (configuration not stated) | 0.0972%
71 | O=C(Cn1cc(S(=O)(=O)N2CCOCC2)ccc1=O)Nc1ccc(F)c(F)c1 | 2.08%
72 | CN1c2ccccc2O[C@@H]2CC[C@@H](NC(=O)Cn3cccn3)[C@@H](O)[C@@H]21 | 0.781%
73 | CCc1cc(C2CCCN2C(=O)NCc2ccc(F)cc2)on1 (configuration not stated) | 0.108%
74 | Cc1noc(C)c1COc1cccc(C(=O)NC(C)c2cc3ccccc3o2)c1 (configuration not stated) | -0.528%
75 | O=C(COc1ccc2ccccc2c1)NCc1nnnn1-c1ccc(Cl)cc1 | 6.45%
76 | O=C1c2ccccc2C2c3[nH]c4ccccc4c3C(c3ccc(F)cc3)CN12 (configuration not stated) | -4.15%
77 | Cc1ccc(CC(=O)Nc2nnc(C3CC(=O)N(c4ccc(C)c(C)c4)C3)s2)cc1 (configuration not stated) | 15.3%
78 | Cc1c(-c2nnc(-c3ccccn3)o2)nnn1-c1ccccc1Cl | 1.56%
79 | NC(=O)CCC(=O)N[C@H]1C[C@H]2CN(Cc3ccccc3)c3ccccc3CN2C1 | -7.81%
80 | COc1cc(-c2nc(CC(=O)NCCc3c[nH]c4ccc(F)cc34)cs2)cc(OC)c1OC | -1.95%
81 | COc1ccc(N2CC(c3nnc(NC(=O)CCc4ccccc4)s3)CC2=O)cc1 (configuration not stated) | 30.4% (active)
82 | O=C1NCCCn2cc(S(=O)(=O)NCc3ccc4c(c3)OCO4)cc21 | -0.173%
83 | Cc1ccc(Cn2cc(-c3noc(-c4ccccn4)n3)nn2)cc1 | 7.3%
84 | O=C(c1ccccn1)N1CCC(c2nc3ccccc3cc2C(=O)N2CCCC2)CC1 | -0.709%
85 | CN1CCC2(CN(c3ncccn3)CC23CCN(C(=O)Cc2ccccc2)CC3)C1=O (configuration not stated) | -1.5%
86 | c1ccc(OCCn2nc(C3CCN(C4CCOCC4)CC3)c3nccnc32)cc1 | -0.0392%
87 | CCOC(=O)C1CCN(C(c2cccnc2)c2c(NC(C)=O)sc3c2CCCC3)CC1 (configuration not stated) | -3.05%
